Compounds without any hit were thinned out: in the full panel of roughly 83,000, 20% have a hit.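 Compound tested at a single concentration for 48 hours in 96-well plates; a percent growth value below 10 was scored as active.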 Unmarked numbers belong to inactive results. Activity calls are given as the source filed them.
Each molecule was assayed on A549/ATCC NSCLC (assay: NCI-60 one-dose screen, 48 h (100 = growth as untreated, 0 = no growth, -100 = all killed)). Conditions: 10 µM unless noted.

Row | Structure (SMILES) | growth
1 | O=C(Nc1ccc(-c2ccc3c(c2)NC(=O)/C3=C\c2ccc[nH]2)cc1)NC1CC1 | 102%
2 | O=c1ccc(-c2nc(N3CCOCC3)c3ccccc3n2)c[nH]1 | 97%
3 | COc1cc(/C=C\C(=O)O)ccc1OCc1ccccc1 | 82.3%
4 | COc1ccc(C(C)=O)c(OC)c1 | 105%
5 | NC1=NN=C(N)C1=Cc1cc2ccccc2n2nnnc12 | 103%
6 | C=C1C(=O)O[C@H]2[C@H]1CC/C(CNC(=O)/C=C/c1cccc(OC)c1)=C\CC[C@@]1(C)O[C@@H]21 | 47.2%
7 | CNC(=O)c1cc(Cn2nc(C)c(NC(=O)Nc3ccc(Cl)c(C(F)(F)F)c3)c2C)ccn1 | 70%
8 | Cc1ccc(/C=N/NC(=O)CSc2nc3ccccc3c(=O)n2Cc2ccc(S(N)(=O)=O)cc2)cc1 | 85.9%
9 | O=C(Cc1ccc(/C=C/C(=O)c2ncc[nH]2)cc1)Nc1ccc(Cl)cc1 | 33.2%
10 | CCCOC(=O)N[C@H]1CCc2c(Cl)c(OC)c(OC)c(OC)c2-c2ccc(SC)c(=O)cc21 | 22.8%
11 | O=S(=O)(NCCCNc1nccc(-c2c(-c3cccc(O)c3)nc3occn23)n1)c1ccc(Cl)cc1 | 90.5%
12 | COc1cc2c(=O)n(CCN(C)C)c3c4cc5c(cc4ccc3c2cc1OC)OCO5 | -84.9% (active)
13 | C=CC(=O)N[C@@H](/C=C/C(=O)OCC)Cc1ccc(-c2cc(Cl)cc(Cl)c2)cc1 | 11.6%
14 | NC(=NCCCOc1ccc(F)cc1)Nc1ccc(I)cc1 | 70.4%
15 | Cc1cc2nc3c4cccc(O)c4n(CCN(C)C)c3nc2cc1C | 20.4%
16 | Oc1ccc(C(c2ccc(O)cc2)c2ccc(Br)cn2)cc1 | 37.3%

Each molecule was assayed on 786-0 renal in the same assay as above. Conditions: 10 µM unless noted.

Row | Structure (SMILES) | growth
17 | COc1cc(C=O)ccc1OC1OC(COC(C)=O)C(OC(C)=O)C(OC(C)=O)C1OC(C)=O (centres undefined) | 105%
18 | CC1=CCC(OC(=O)C(C)(O)CCC(O)(C(=O)OC2(C)C=CC(O)(C(C)C)CC2)C(C)C)(C(C)C)CC1 (centres undefined) | 100%
19 | CC(=O)Nc1cccc(-c2ccc3c(c2)NC(=O)/C3=C\c2ccc[nH]2)c1 | 59%
20 | CC(C)(C)c1ccc(NS(=O)(=O)c2ccc3nc(NC(=O)c4cnccn4)[nH]c3c2)cc1 | 30%
21 | CC(C)(C)c1cc(/C=N/NC(=O)c2ccccc2NC(=O)c2cccs2)c(O)c(C(C)(C)C)c1 | 18.4%
22 | C#CCNC(=O)[C@H](Cc1ccccc1)NC(=O)[C@]12CC[C@@H](C(=C)C)[C@@H]1[C@H]1CC[C@@H]3[C@@]4(C)CCC(=O)C(C)(C)[C@@H]4CC[C@@]3(C)[C@]1(C)CC2 | 76%
23 | CCCCCCNC(=O)Oc1ccc(/C(=C(\C)c2ccccc2)c2ccc(OCCCN(C)C)cc2)cc1 | 71%
24 | CC(=O)Nc1ccc(-c2ccc3c(c2)NC(=O)/C3=C\c2ccc[nH]2)cc1 | 99.3%
25 | CCCCOc1ccc(/C=N/Nc2cc(C)nc3ccc(Br)cc23)cc1 | -83.7% (active)
26 | COc1cc(/C(C)=C(\c2ccc(Cl)cc2)c2ccc(OCCN(C)C)cc2)ccc1F | 65.7%
27 | O=C(/C=C/c1ccc(Cl)cc1)c1ccc(NC(=O)N2CCN(c3cc4c(cc3F)c(=O)c(C(=O)O)cn4C3CC3)CC2)cc1 | 86.5%
28 | O=C(c1nc2ccccc2[nH]1)C1C(c2ccc(Cl)cc2)C2CC3CCCC[C@H]3N2[C@@]12C(=O)Nc1cc(Cl)ccc12 (some centres undefined) | 48.4%
29 | O=C(NCCNc1nccc(-c2c(-c3cccc(F)c3)nc3sccn23)n1)c1ccc(Cl)cc1 | 54.6%
30 | O=C(CCN1CCCC1)Nc1ccc2c(NCCCc3ccccc3)c3ccccc3nc2c1 | 24.9%
31 | N#CC1=C(/N=C/c2ccccc2)Oc2c(ccc3ccccc23)C1c1ccc([N+](=O)[O-])cc1 (centres undefined) | 102%
32 | Brc1ccc(Nc2csc(-c3ccccn3)n2)cc1 | 98.9%
33 | COc1cc(/C(C)=C(\c2ccc(Cl)cc2)c2ccc(OCCN3CCCC3)cc2)ccc1F | 71.4%
34 | CC(=O)N1c2ccccc2NC2=C(C(=O)NC2(C)C)C1c1ccco1 (centres undefined) | 93.9%
35 | CCOC(=O)CSc1nc2ccccc2c(=O)n1Cc1ccc(S(N)(=O)=O)cc1 | 104%

Row | Structure (SMILES) | growth
36 | CCCCOc1ccc(/C(C)=N/Nc2cc(C)nc3ccc(Br)cc23)cc1 | 95.1%
37 | COc1cc2c(c(O)c1Cl)C(=O)c1c(O)cc(C[C@H](C)O)cc1[C@H]2[C@H]1c2cc(C[C@H](C)O)cc(O)c2C(=O)c2c1cc(OC)c(Cl)c2O | 14.3%
38 | O=C(c1ccccc1)N1N=C(c2ccc(-n3ccc(C(F)(F)F)n3)c(F)c2)CC1c1ccc[nH]1 (centres undefined) | 97.1%
39 | O=C(Nc1ccc(-c2ccc3c(c2)NC(=O)/C3=C\c2ccc[nH]2)cc1)NC1CC1 | 110%
40 | O=c1ccc(-c2nc(N3CCOCC3)c3ccccc3n2)c[nH]1 | 97.1%
41 | COc1cc(/C=C\C(=O)O)ccc1OCc1ccccc1 | 109%
42 | COc1ccc(C(C)=O)c(OC)c1 | 103%
43 | NC1=NN=C(N)C1=Cc1cc2ccccc2n2nnnc12 | 93.9%
44 | C=C1C(=O)O[C@H]2[C@H]1CC/C(CNC(=O)/C=C/c1cccc(OC)c1)=C\CC[C@@]1(C)O[C@@H]21 | -59.2% (active)
45 | CNC(=O)c1cc(Cn2nc(C)c(NC(=O)Nc3ccc(Cl)c(C(F)(F)F)c3)c2C)ccn1 | 100%
46 | Cc1ccc(/C=N/NC(=O)CSc2nc3ccccc3c(=O)n2Cc2ccc(S(N)(=O)=O)cc2)cc1 | 99.3%
47 | O=C(Cc1ccc(/C=C/C(=O)c2ncc[nH]2)cc1)Nc1ccc(Cl)cc1 | 4.48% (active)
48 | CCCOC(=O)N[C@H]1CCc2c(Cl)c(OC)c(OC)c(OC)c2-c2ccc(SC)c(=O)cc21 | 4.31% (active)
49 | O=S(=O)(NCCCNc1nccc(-c2c(-c3cccc(O)c3)nc3occn23)n1)c1ccc(Cl)cc1 | 102%
50 | COc1cc2c(=O)n(CCN(C)C)c3c4cc5c(cc4ccc3c2cc1OC)OCO5 | -58.7% (active)
51 | C=CC(=O)N[C@@H](/C=C/C(=O)OCC)Cc1ccc(-c2cc(Cl)cc(Cl)c2)cc1 | 11.8%
52 | NC(=NCCCOc1ccc(F)cc1)Nc1ccc(I)cc1 | 72.9%
53 | Cc1cc2nc3c4cccc(O)c4n(CCN(C)C)c3nc2cc1C | 40.4%
54 | Oc1ccc(C(c2ccc(O)cc2)c2ccc(Br)cn2)cc1 | 89.7%
